Hit rate of the full screen: of about 5,500 compounds, about 2,000 (36%) were called active. About 18% were inconclusive and are not listed. The list shows a part of the results. Unmarked numbers belong to inactive results. Rule as the data show it: active = normalized growth mostly below about 0.91 (no sharp cut-off); inconclusive = no clear call, values can overlap the other calls; inactive = mostly above about 0.92.
Experiment: chemical genetic growth profiling, strain panel (AID 1159580);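 also: tested at 20 µM; growth read once vehicle control cultures reached saturation at 30 °C; 1 = growth at the plate median or of vehicle wells; lower values mean less growth of the strain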
Settings: S. cerevisiae deletion strains, growth OD

Structure (SMILES): COc1ccc(-c2oc3cc(OC)c(OC)c(OC)c3c(=O)c2OC)cc1
- normalized growth (locus YAL021C, strain ccr4, active compounds read low): 0.993
- normalized growth (locus YAL026C, strain drs2, active compounds read low): 0.881 (active)
- normalized growth (locus YAL030W, strain snc1, active compounds read low): 0.979
- normalized growth (locus YBL061C, strain skt5, active compounds read low): 0.911 (active)
- normalized growth (locus YBR009C, strain hhf1, active compounds read low): 0.899 (active)
- normalized growth (locus YBR023C, strain chs3, active compounds read low): 0.919
- normalized growth (locus YBR171W, strain sec66, active compounds read low): 0.978
- normalized growth (locus YBR231C, strain swc5, active compounds read low): 0.93
- normalized growth (locus YBR279W, strain paf1, active compounds read low): 0.982
- normalized growth (locus YCL011C, strain gbp2, active compounds read low): 0.955
- normalized growth (locus YCL016C, strain dcc1, active compounds read low): 0.948
- normalized growth (locus YCL061C, strain MRC1, active compounds read low): 0.964
- normalized growth (locus YCL069W, strain vba3, active compounds read low): 0.993
- normalized growth (locus YCR088W, strain abp1, active compounds read low): 0.991
- normalized growth (locus YDL005C, strain med2, active compounds read low): 0.982
- normalized growth (locus YDL040C, strain nat1, active compounds read low): 0.984
- normalized growth (locus YDR001C, strain nth1, active compounds read low): 0.982
- normalized growth (locus YDR069C, strain doa4, active compounds read low): 0.987
- normalized growth (locus YDR137W, strain rgp1, active compounds read low): 0.797 (active)
- normalized growth (locus YDR159W, strain sac3, active compounds read low): 0.982
- normalized growth (locus YDR195W, strain ref2): 1.04
- normalized growth (locus YDR297W, strain sur2, active compounds read low): 0.976
- normalized growth (locus YDR334W, strain swr1, active compounds read low): 0.98
- normalized growth (locus YDR335W, strain msn5, active compounds read low): 0.985
- normalized growth (locus YDR392W, strain spt3, active compounds read low): 0.421 (active)
- normalized growth (locus YEL003W, strain gim4, active compounds read low): 0.977
- normalized growth (locus YEL037C, strain rad23, active compounds read low): 0.982
- normalized growth (locus YEL061C, strain CIN8 (second series), active compounds read low): 0.98
- normalized growth (locus YER015W, strain faa2, active compounds read low): 0.981
- normalized growth (locus YER016W, strain bim1, active compounds read low): 0.988
- normalized growth (locus YER111C, strain swi4, active compounds read low): 0.983
- normalized growth (locus YER155C, strain BEM2 (second series), active compounds read low): 0.84 (active)
- normalized growth (locus YFR010W, strain ubp6, active compounds read low): 0.981
- normalized growth (locus YGL167C, strain pmr1, active compounds read low): 0.976
- normalized growth (locus YGL173C, strain kem1, active compounds read low): 0.97
- normalized growth (locus YGL227W, strain vid30, active compounds read low): 0.987
- normalized growth (locus YGL240W, strain doc1, active compounds read low): 0.959
- normalized growth (locus YGL253W, strain hxk2, active compounds read low): 0.89 (active)
- normalized growth (locus YHR013C, strain ard1, active compounds read low): 0.87
- normalized growth (locus YHR027C, strain rpn1, active compounds read low): 0.983
- normalized growth (locus YHR030C, strain SLT2, active compounds read low): 1.02
- normalized growth (locus YHR079C, strain IRE1, active compounds read low): 1.02
- normalized growth (locus YHR142W, strain chs7, active compounds read low): 0.718 (active)
- normalized growth (locus YJL092W, strain hpr5, active compounds read low): 0.984
- normalized growth (locus YJL095W, strain BCK1 (second series), active compounds read low): 0.972
- normalized growth (locus YJL095W, strain BCK1, active compounds read low): 0.959
- normalized growth (locus YJL115W, strain asf1, active compounds read low): 0.997
- normalized growth (locus YJL129C, strain trk1, active compounds read low): 0.907
- normalized growth (locus YJL154C, strain vps35, active compounds read low): 0.994
- normalized growth (locus YJL164C, strain tpk1, active compounds read low): 0.928
- normalized growth (locus YJL166W, strain qcr8, active compounds read low): 0.934
- normalized growth (locus YJL187C, strain SWE1, active compounds read low): 0.98
- normalized growth (locus YJR066W, strain TOR1, active compounds read low): 0.967
- normalized growth (locus YKL160W, strain elf1, active compounds read low): 0.945
- normalized growth (locus YKR026C, strain gcn3, active compounds read low): 0.978
- normalized growth (locus YKR091W, strain srl3, active compounds read low): 0.99
- normalized growth (locus YLL001W, strain dnm1, active compounds read low): 0.953
- normalized growth (locus YLL026W, active compounds read low): 0.983
- normalized growth (locus YLL041C, strain sdh2, active compounds read low): 0.985
- normalized growth (locus YLR027C, strain aat2, active compounds read low): 0.96
- normalized growth (locus YLR113W, strain HOG1, active compounds read low): 0.887
- normalized growth (locus YLR221C, strain rsa3, active compounds read low): 0.907 (active)
- normalized growth (locus YLR258W, strain gsy2, active compounds read low): 0.967
- normalized growth (locus YLR262C, strain YPT6 (second series), active compounds read low): 0.795 (active)
- normalized growth (locus YLR320W, strain mms22, active compounds read low): 0.815 (active)
- normalized growth (locus YLR342W, strain FKS1, active compounds read low): 0.989
- normalized growth (locus YLR357W, strain rsc2, active compounds read low): 0.896
- normalized growth (locus YLR370C, strain arc18, active compounds read low): 0.969
- normalized growth (locus YLR384C, strain iki3, active compounds read low): 0.974
- normalized growth (locus YML120C, strain ndi1, active compounds read low): 0.966
- normalized growth (locus YMR058W, strain fet3, active compounds read low): 0.959
- normalized growth (locus YMR125W, strain sto1, active compounds read low): 0.96
- normalized growth (locus YMR129W, active compounds read low): 0.992
- normalized growth (locus YMR205C, strain PFK2, active compounds read low): 0.926
- normalized growth (locus YMR231W, strain pep5, active compounds read low): 1
- normalized growth (locus YNL071W, strain lat1, active compounds read low): 0.734 (active)
- normalized growth (locus YNL183C, strain NPR1, active compounds read low): 0.928
- normalized growth (locus YNL209W, strain ssb2, active compounds read low): 0.989
- normalized growth (locus YNL248C, strain rpa49, active compounds read low): 0.984
- normalized growth (locus YNL322C, strain KRE1 (second series), active compounds read low): 0.98
- normalized growth (locus YNR049C, strain mso1, active compounds read low): 0.991
- normalized growth (locus YOR001W, strain rrp6, active compounds read low): 0.978
- normalized growth (locus YOR070C, strain gyp1, active compounds read low): 0.978
- normalized growth (locus YOR080W, strain dia2, active compounds read low): 0.991
- normalized growth (locus YOR083W, strain WHI5, active compounds read low): 0.915
- normalized growth (locus YOR106W, strain vam3, active compounds read low): 0.942
- normalized growth (locus YOR231W, strain MKK1, active compounds read low): 1.02
- normalized growth (locus YOR265W, strain rbl2, active compounds read low): 0.968
- normalized growth (locus YOR270C, strain vph1, active compounds read low): 0.785
- normalized growth (locus YOR290C, strain snf2, active compounds read low): 0.88
- normalized growth (locus YPL051W, strain arl3, active compounds read low): 0.927
- normalized growth (locus YPL078C, strain atp4, active compounds read low): 0.93
- normalized growth (locus YPL106C, strain sse1, active compounds read low): 0.944
- normalized growth (locus YPL240C, strain hsp82, active compounds read low): 0.969
- normalized growth (locus YPL256C, strain CLN2, active compounds read low): 1.04
